# Measured values published in the supplement of paper PMC10127200.
# Counter-ions that a name gives are not always drawn.
# Key:
# Test in all cases: Euclidean distance of Cell Painting phenotypic profile (signed KS, 77 features) to DMSO centroid (dimensionless distance); 5 or 10 uM (library dependent); higher = stronger phenotypic change vs DMSO (phenoactivity)
# Details in all cases: 48 h
# 786-O = system: 786-O
# Outline: (§1)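 Stained cells were imaged confocally at 20X with 9 fields per well, after 48 h of exposure to library compounds at 10 or 5 uM (set by library; 0.1% DMSO final). The cells were five cancer lines and a healthy fibroblast line. From the images, Harmony extracted 77 features, each expressed as a signed Kolmogorov-Smirnov statistic relative to same-plate vehicle wells. Phenoactivity is measured as Euclidean distance to the median vehicle profile, using plate-position-corrected, correlation-weighted profiles averaged across replicates at the top dose.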
# A549 = system: A549
# Outline: as §1
# DU145 = system: DU145
# Outline: as §1
# FB = system: FB
# Outline: as §1
# HEPG2 = system: HEPG2
# Outline: as §1
# OVCAR4 = system: OVCAR4
# Outline: as §1
Structure (SMILES),Euclidean distance (786-O),Euclidean distance (A549),Euclidean distance (DU145),Euclidean distance (FB),Euclidean distance (HEPG2),Euclidean distance (OVCAR4)
COc1ccc(NS(=O)(=O)c2ccc(N)cc2)nn1 [Sulfamethoxypyridazine],0.978,0.771,1.02,1.64,0.55,1.05
O=c1ccc2ccc(O)c(O)c2o1 [Daphnetin],1.49,0.859,0.975,1.15,1.18,0.972
CC(C)n1nc(-c2ccc3oc(N)nc3c2)c2c(N)ncnc21,3.74,3.47,2.16,5.4,2.31,3.52
C=C[C@H]1CN2CC[C@H]1C[C@@H]2[C@@H](O)c1ccnc2ccc(OC)cc12 [Quinidine sulfate],0.69,0.88,1.08,0.954,0.831,–
Cc1cc(F)c(Nc2ncnc3cc(OCc4ccccc4)ccc23)cc1O,1.83,0.984,0.521,1.8,0.631,0.745
NC(=O)c1cccc(-c2cccc(OC(=O)NC3CCCCC3)c2)c1,0.656,0.944,0.753,0.99,1.61,1.17
CC12CC3CC(C)(C1)CC(N)(C3)C2 [Memantine HCl],1.1,0.654,1.66,1.03,1.95,1.51
C[C@@H]1O[C@@H](OC[C@H]2O[C@@H](Oc3c(-c4ccc(O)c(O)c4)oc4cc(O)cc(O)c4c3=O)[C@H](O)[C@@H](O)[C@@H]2O)[C@H](O)[C@H](O)[C@H]1O [Rutin],1.11,0.756,0.783,0.933,0.632,0.909
NC[C@H]1O[C@H](O[C@H]2[C@H](O[C@@H]3O[C@H](CO)[C@@H](O)[C@H]3O)[C@@H](O)[C@H](N)C[C@@H]2N)[C@H](N)[C@@H](O)[C@@H]1O [Ribostamycin Sulfate],1.45,1.17,1.23,0.806,0.615,1.22
CN1[C@@H]2CC[C@H]1C[C@@H](OC(=O)c1c[nH]c3ccccc13)C2 [Tropisetron],1.17,1.76,1.05,1.46,1.1,1.17
COC(=O)C1=CO[C@@H](O[C@@H]2O[C@H](CO)[C@@H](O)[C@H](O)[C@H]2O)[C@@H]2C(CO)=CC[C@H]12 [Geniposide],0.724,0.87,1.03,0.949,0.616,1.23
O=C(O)c1cc(/N=N/c2ccc(S(=O)(=O)Nc3ccccn3)cc2)ccc1O [Sulfasalazine],1.02,0.839,0.638,1.14,0.963,0.897
O=C(CO)[C@@H](O)[C@H](O)[C@H](O)CO [Fructose],1.08,0.996,0.637,0.813,0.424,1.17
CC(C)c1cc(-c2ccc(F)c3ccccc23)nc(N)n1,0.8,0.73,0.946,0.742,1,1.28
COc1ccc(CCNCC(O)COc2cccc(C)c2)cc1OC (stereo not given) [Bevantolol hydrochloride],1.02,0.717,1.07,1.21,0.573,1.03
CCNC(=O)[C@H]1O[C@@H](n2cnc3c(N)nc(NCCc4ccc(CCC(=O)O)cc4)nc32)[C@H](O)[C@@H]1O,0.618,0.662,0.916,0.846,0.636,0.752
O=c1oc2cc(O)ccc2s1 [Tioxolone],1.49,0.671,0.857,0.922,2.64,1.29
CCc1nn(CCCN2CCN(c3cccc(Cl)c3)CC2)c(=O)n1CCOc1ccccc1 [Nefazodone hydrochloride],1.29,1.42,1.27,1.04,1.67,0.618
OB1OCc2cc(F)ccc21 [Tavaborole (AN-2690)],0.735,0.76,0.961,1.16,0.354,0.974
CC(C)/N=c1\cc2n(-c3ccc(Cl)cc3)c3ccccc3nc-2cc1Nc1ccc(Cl)cc1 [Clofazimine],1.02,1.1,0.808,1.7,0.662,1.05
COc1ccc(CCN(C)CCCC(C#N)(c2ccc(OC)c(OC)c2)C(C)C)cc1OC (stereo not given) [Verapamil HCl],0.99,0.567,0.723,1.41,0.719,–
O=c1[nH]c(=O)n([C@H]2C[C@H](O)[C@@H](CO)O2)cc1/C=C/Br [Brivudine],1.21,0.849,0.765,1.07,0.725,0.962

Structure (SMILES),Euclidean distance (786-O),Euclidean distance (A549),Euclidean distance (DU145),Euclidean distance (FB),Euclidean distance (HEPG2),Euclidean distance (OVCAR4)
COc1c(C)c2c(c(O)c1C/C=C(\C)CCC(=O)OCCN1CCOCC1)C(=O)OC2 [Mycophenolate Mofetil],2.59,3.61,2.11,3.32,2.76,3.19
CCCS(=O)(=O)N[C@H]1C[C@@H](N(C)c2ncnc3[nH]ccc23)C1,0.905,1.03,1.02,1.03,0.71,1.17
CCC(C)(C)C(=O)O[C@H]1C[C@@H](C)C=C2C=C[C@H](C)[C@H](CC[C@@H]3C[C@@H](O)CC(=O)O3)[C@H]21 [Simvastatin],1.35,0.686,1.1,1.4,1.9,1.18
COc1nccnc1NS(=O)(=O)c1ccc(N)cc1 [Sulfalene(SMPZ)],0.789,1.44,1.18,1.41,0.406,0.917
COC(=O)C1=C(C)NC(C)=C(C(=O)OC)C1c1ccccc1[N+](=O)[O-] [Nifedipine],1.37,0.783,0.776,1.11,1.58,–
CCCCc1oc2ccccc2c1C(=O)c1cc(I)c(OCCN(CC)CC)c(I)c1 [Amiodarone HCl],1.56,1.84,2.02,1.95,2.01,2.4
CCN(CC)CC#CCOC(=O)C(O)(c1ccccc1)C1CCCCC1 (stereo not given) [Oxybutynin],0.749,0.615,1.19,0.788,1.25,0.913
CC1=C(C(=O)O)N2C(=O)[C@@H](NC(=O)[C@H](N)C3=CCC=CC3)[C@H]2SC1 [Cefradine],0.837,0.567,0.805,1.14,0.578,0.907
CC(=O)Nc1ccc(C(=O)Nc2ccccc2N)cc1 [CI994 (Tacedinaline)],1.29,1.67,1.56,2.76,1.83,1.94
COc1ccccc1OCC(O)COC(N)=O (stereo not given) [Methocarbamol],1.4,0.507,1.06,0.751,1.83,0.907
CCCCNc1cc(C(=O)O)cc(S(N)(=O)=O)c1Oc1ccccc1 [Bumetanide],1.24,1.15,1.04,1.5,1.38,1.64
COc1ccc2ccc(=O)oc2c1CC=C(C)C [Osthole],1.34,0.749,0.86,1.14,0.394,0.956
CN1CC[C@H](c2c(O)cc(O)c3c(=O)cc(-c4ccccc4Cl)oc23)[C@H](O)C1 [Flavopiridol HCl],3.1,3.15,3.43,3.29,2.41,3.45
CC[C@@H]1/C=C(\C)C[C@H](C)C[C@H](OC)[C@H]2O[C@@](O)(C(=O)C(=O)N3CCCC[C@H]3C(=O)O[C@H](/C(C)=C/[C@@H]3CC[C@@H](O)[C@H](OC)C3)[C@H](C)[C@@H](O)CC1=O)[C@H](C)C[C@@H]2OC [Ascomycin (FK520)],1.06,1.18,1.28,1.43,0.58,0.799
CC(C)(O)CC[C@@H](O)[C@](C)(O)[C@H]1CC[C@@]2(O)C3=CC(=O)[C@@H]4C[C@@H](O)[C@@H](O)C[C@]4(C)[C@H]3CC[C@]12C [20-Hydroxyecdysone],0.539,1.05,1.19,1.28,1.06,1.08
c1cc(CN2CCCNCCNCCCNCC2)ccc1CN1CCCNCCNCCCNCC1 [Plerixafor 8HCl (AMD3100 8HCl)],1.37,1.38,0.691,1.5,0.69,1.7
CCOC(=O)/C=C(C)/C=C/C=C(C)/C=C/c1c(C)cc(OC)c(C)c1C [Etretinate],0.891,0.993,1.22,1.15,1.14,1.85
COC(=O)c1ccc(O)cc1 [Methyl 4-hydroxybenzoate],0.944,0.453,0.654,0.862,0.627,1.19
CC[C@]1(O)C[C@@H]2CN(CCc3c([nH]c4ccccc34)[C@@](C(=O)OC)(c3cc4c(cc3OC)N(C)[C@H]3[C@@](O)(C(=O)OC)[C@H](OC(C)=O)[C@]5(CC)C=CCN6CC[C@]43[C@@H]65)C2)C1 [Vinblastine sulfate],3.25,3.68,4.31,3.49,3.33,3
O=C(O)c1ccc(C=C2SC(=S)N(c3cccc(C(F)(F)F)c3)C2=O)cc1,0.542,0.983,0.711,0.939,0.977,1.56
CCOc1cc([C@@H](CS(C)(=O)=O)N2C(=O)c3cccc(NC(C)=O)c3C2=O)ccc1OC,1.2,0.481,1.78,0.934,0.783,0.611
